# Source: PubChem
# HP1b chromo inh: inhibitors of HP1-beta chromodomain binding to methylated histone tails. actives 0.56% (n = 390,000). Potency, µM (titrated, usually from 114 µM), for inactives: at the top dose activity change, negative = inhibition, most hits filed as inhibitors. AlphaScreen HP1-beta / biotin-H3K9me3 peptide binding. P83916; further: potency means the concentration at half of the fitted maximal effect; nearly all actives have a fitted effect of over 70% in size
# Target sequence (P83916 whole entry, looked up): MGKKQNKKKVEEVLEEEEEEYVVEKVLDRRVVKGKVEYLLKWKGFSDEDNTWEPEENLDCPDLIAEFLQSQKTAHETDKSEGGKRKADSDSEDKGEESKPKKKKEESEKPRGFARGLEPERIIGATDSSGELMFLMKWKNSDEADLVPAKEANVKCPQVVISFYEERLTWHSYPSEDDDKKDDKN
#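 Compound inhibition of the preformed complex between 50 nM HP1-beta and 50 nM biotinylated H3K9me3 peptide was read by AlphaScreen. Buffer was PBS pH 7.4 with 0.01% Tween-20. Incubations ran 30 min at room temperature, with 10 ug/mL donor/acceptor beads.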
# BAZ2B block: BAZ2B (human) inhibition; Q9UIF8; AlphaScreen BAZ2B-H3K14Ac peptide displacement; Potency, µM (series often up to 114 µM), for the others: top-dose activity change, negative = inhibition, actives largely listed as inhibitors; actives 4.4% (n = 360,000); AID 504333; further: potency means the concentration at half of the fitted maximal effect; on the % scale 0 is the no-effect control and ±100 the full control effect; nearly all actives have a fitted effect of over 60% in size
#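 Multi-concentration screen (max 110 uM) measuring displacement of acetylated histone H3 peptide from BAZ2B by AlphaScreen, using 50 nM protein, 50 nM peptide and 10 ug/mL streptavidin donor plus Ni-chelate acceptor beads.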
# Six1-Eya2 blk: inhibitors of human Six1/Eya2 interaction; Q15475+O00167; AlphaScreen GST-Six1/His-Eya2 binding, biochemical; active compounds read low; actives 0.56% (n = 360,000); activity change, % (concentration not given with the values); in the data active means activity change below about -65%; inconclusive means mostly about -30% to -63%; further: on the % scale 0 is the no-effect control and ±100 the full control effect
#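 AlphaScreen with GST-Six1 and His-Eya2 (5X mix: 250 nM and 500 nM), glutathione donor and nickel acceptor beads; buffer 50 mM Tris pH 8.0, 300 mM NaCl, 1 mM TCEP; 1 h at 37 C in the dark.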
# CtBP-E1A blk: inhibitors of CtBP/E1A interaction; AlphaScreen GST-E1A/His-CtBP binding, 1536-well; active compounds read low; activity change, % (test concentration not listed); actives 0.49% (n = 340,000); in the data active means activity change below about -65%; inconclusive means mostly about -30% to -63%; further: on the % scale 0 is the no-effect control and ±100 the full control effect
#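 Steps: dispense buffer (Tris pH 8.0, NaCl 300 mM, TCEP 1 mM, BSA, Tween 20); add 5X protein mix (GST-E1A, His-CtBP, 125 nM each); pin 23 nL compound; 2 h at 37 °C, dark; add 5X beads (50 ug/mL); 1 h; read.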
# JMJD2A Tudor: JMJD2A Tudor domain (human) inhibition; O75164; AlphaScreen JMJD2A-Tudor / H3K4me3 peptide binding; Potency, µM (top dose mostly 114 µM), for inactives: top-dose activity change, negative = inhibition, most hits filed as inhibitors; actives 4.4% (n = 390,000); AID 504339; further: potency means the concentration at half of the fitted maximal effect; on the % scale 0 is the no-effect control and ±100 the full control effect; nearly all actives have a fitted effect of over 50% in size
# G9a inh-1: inhibitors of human histone lysine methyltransferase G9a. Q96KQ7. G9a H3K9 monomethylation, AlphaScreen, 2 h. Potency, µM (titrated, usually from 102 µM), for the others: top-dose activity, negative = inhibition, hits mostly inhibitors. actives 8.8% (n = 350,000); further: potency means the concentration at half of the fitted maximal effect; on the % scale 0 is the no-effect control and ±100 the full control effect; nearly all actives have a fitted effect of over 75% in size
#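 G9a (20 nM) was preincubated 15 min with compound, then reacted 2 h at room temperature with 500 nM biotin-H3K9 peptide and 20 µM SAM. Monomethyl-H3K9 detected by AlphaScreen using anti-H3K9me1 antibody.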
# JMJD2E confirm: confirmation of inhibitors of human JMJD2E demethylase; shares compounds with JMJD2A Tudor; Recombinant JMJD2E, FDH-coupled NADH fluorescence (FDH is formaldehyde dehydrogenase); Potency, µM (series often up to 56.8 µM), inactives show at the top dose activity change, negative = inhibition, actives largely listed as inhibitors; actives 93% (n = 140)
# FDH inh: blocks Pseudomonas putida formaldehyde dehydrogenase, flagging JMJD2E artifacts | shares compounds with JMJD2A Tudor | FDH enzyme assay, NADH fluorescence kinetic | Potency, µM (titrated, usually from 56.7 µM), without a hit: at the top dose activity, negative = inhibition, usual class: inhibitors | actives 10% (n = 140)
# Target sequence (P46154 whole entry, looked up): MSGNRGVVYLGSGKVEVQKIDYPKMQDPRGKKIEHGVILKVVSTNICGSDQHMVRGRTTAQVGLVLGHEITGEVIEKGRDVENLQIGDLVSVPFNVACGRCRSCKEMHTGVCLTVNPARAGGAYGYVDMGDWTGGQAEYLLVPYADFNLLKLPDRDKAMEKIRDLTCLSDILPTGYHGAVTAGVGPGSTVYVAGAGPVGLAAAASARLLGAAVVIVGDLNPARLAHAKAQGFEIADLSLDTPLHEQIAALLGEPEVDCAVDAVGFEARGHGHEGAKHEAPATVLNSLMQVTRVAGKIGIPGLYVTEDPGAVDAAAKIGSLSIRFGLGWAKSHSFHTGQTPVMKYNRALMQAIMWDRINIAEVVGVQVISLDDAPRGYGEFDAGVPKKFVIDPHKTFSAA
# G9a inh-2: inhibits human G9a histone lysine methyltransferase, hit confirmation; G9a H3K9 monomethylation, AlphaScreen, 2 h; Potency, µM, hits mostly inhibitors; actives 89% (n = 370); shares compounds with JMJD2A Tudor; AID 588344; further: potency means the concentration at half of the fitted maximal effect; nearly all actives have a fitted effect of over 65% in size
# The depositor's hits bear a star; ? = inconclusive; / = not tested or not shown; [ ] = dose if it differs, or a comment. Hits are enriched below; roughly 10% of the tested compounds scored in any of these assays. Unless noted, the call rests on the fitted dose curve; in most records, active means well fitted curve in the direction sought with a large enough effect; inconclusive means small, poorly fitted or top-dose-only effect, or another doubt; inactive means no such curve, though single readings can be large; an effect the other way counts as inactive or inconclusive.
SMILES,HP1b chromo inh,BAZ2B block,Six1-Eya2 blk,CtBP-E1A blk,JMJD2A Tudor,G9a inh-1,G9a inh-2,others
O=c1c2ccccc2cnn1Cc1n[nH]c(=S)n1-c1ccc(Cl)cc1Cl,/,3%,/,/,/,?,/,
O=C(/C=C/c1ccco1)NCC1CCCO1 (stereo not given),39%,-2%,-3,1,-6%,/,/,
COc1ccc(N2CCC(CNS(=O)(=O)c3cccc(C(F)(F)F)c3)C2)cc1 (stereo not given),?,10µM*,-28,-24,40µM*,?,0.45*,
Oc1c(CN2CCOCC2)ccc2ccccc12,-31%,-36%,-7,-1,?,2.2µM*,1.3*,
CC(CC(=O)NCc1ccc(Cl)cc1)S(=O)(=O)c1ccc2c(c1)NC(=O)CO2 (stereo not given),35%,-2%,-5,6,-8%,?,/,
CCOc1ccc(CNc2ccc3c(c2)nc(C)n3C)cc1,-10%,-9%,-13,-10,-35%,1.6µM*,6.3*,
COc1cccc(N2CCN(CC(=O)NC(=O)NCc3ccco3)CC2)c1,22%,-39%,-3,0,-25%,-43%,/,
Cc1ccc(N2NC3(CCN(C(N)=O)CC3)NC2=O)cc1,31%,-19%,-6,2,-17%,0.71µM*,40*,
CC1(C(=O)Nc2ccccc2Br)CCN1C(=O)Cc1ccccc1Cl (stereo not given),/,/,1,2,/,/,/,
CN(C)c1ccc(Nc2nc(-c3cccnc3)cs2)cc1,-6%,?,-10,-4,-34%,?,0.5*,
CN(C)c1ccc(NC(=O)CCSc2nc(-c3ccco3)cc(C(F)(F)F)n2)cc1,-3%,?,/,/,?,0.71µM*,1.3*,
CCOc1cc2c(cc1OCC)C(C(=O)O)C(c1cc(OC)c(OC)c(OC)c1)N(C)C2=O (stereo not given),42%,?,2,0,-1%,?,/,
O=C(COc1ccc(Cl)cc1)Nc1sc2c(c1C(=O)Nc1cccc(Cl)c1)CCCC2,?,?,/,/,71µM*,1.8µM*,3.6*,
O=C(CC1Sc2ncnn2C1=O)Nc1ccc(Br)cc1 (stereo not given),?,-2%,3,0,25µM*,2µM*,0.18*,JMJD2E confirm=4µM*;FDH inh=0.28µM*
CCOC(=O)C1CCN(C(=O)Cc2cccc3ccccc23)CC1,24%,12%,-1,1,2%,?,18*,
CCc1c(C)nc(N2CCN(c3ccc(Cl)cc3)CC2)[nH]c1=O,-18%,-4%,3,-1,-20%,-9%,/,
Cc1cc2c(s1)c1cnn(CC(=O)N3CCOCC3)c(=O)c1n2C,18%[57 µM],/,/,/,-10%[57.1 µM],/,/,
COc1ccc(OC)c(Nc2nc(=O)c3cccnc3s2)c1,?,56µM*,-9,-15,18µM*,0.56µM*,0.45*,
Oc1ccc(NCc2ccccc2OCc2ccccc2Cl)cc1,-10%,25µM*,/,/,?,?,11*,
CCN(CC)c1ccc(Nc2nc(-c3cccnc3)cs2)cc1,40µM*,20µM*,?,?,13µM*,0.89µM*,5*,
CN(C)c1ccc(CNc2ccc3c(c2)ncn3C)cc1,20µM*,18µM*,-5,-5,18µM*,?,10*,
COc1ccc(N2CCC(CNC(=O)Nc3ccc(OC)cc3OC)C2)cc1 (stereo not given),-78%,40µM*,?,-19,45µM*,?,2.5*,
Cc1ccc(CNC(=O)CN2C(=O)COc3ccc(S(=O)(=O)N4CCC(C)CC4)cc32)cc1,41%,0%,/,/,-5%,?,?,
COc1ccc(C(=O)c2sc(Nc3cccc(OC)c3)c(C(=O)Nc3cccc(C)c3C)c2N)cc1,-11%,-39%,-13,?,?,?,4.5*,
CCOc1ccc(CC(=O)Nc2sc(Cc3ccccc3)cc2C(N)=O)cc1OCC,?,-1%,-8,1,?,2.5µM*,6.3*,
SMILES,HP1b chromo inh,BAZ2B block,Six1-Eya2 blk,CtBP-E1A blk,JMJD2A Tudor,G9a inh-1,G9a inh-2,others
CN(C)c1ccc(CNC(=O)c2cccc(NC(=O)N3CCSc4ncccc43)c2)cc1,-15%,?,/,/,?,2.8µM*,18*,
Cc1nnc(NC(=O)c2ccco2)s1,21%,10%,-20,1,-13%,-4%,/,
COc1ccc(N2CCC(CNC(=O)Nc3ccc(C)c(C)c3)C2)cc1 (stereo not given),?,40µM*,?,-4,25µM*,2µM*,2.5*,
C#Cc1ccc([C@@H]2C=C(C(=O)NC3CC3)O[C@H](OCCCCO)C2)cc1,26%,4%,2,1,-7%,9%[59 µM],/,
COc1ccc(-c2cc(=O)c(C(=O)c3ccc(C)cc3)n[nH]2)cc1,21%,31%,10,/,1%[11.4 µM],-26%,/,
O=C(CSC1=NCCS1)N1CCc2ccccc21,21%,-1%,3,4,15%,?,1.6*,
NCCCCCc1cnc[nH]1,/,/,/,/,/,-4%[59 µM],/,
C=CC[C@@H](Cc1ccc(F)cc1)C(=O)OC[C@@H]1CCCN1C(=O)[C@@H](CC=C)CC(=O)N[C@H](CO)Cc1ccccc1,29%,/,0,0,-17%,/,/,
COc1ccc(Br)cc1CNc1ccc(O)cc1,?,40µM*,?,?,?,?,3.2*,
O=C(/C=C/c1ccco1)NCc1ccc(F)cc1,-17%,?,-9,/,-7%[11.4 µM],?,/,
Cc1ccc(CNc2ccc3c(c2)ncn3C)cc1,-15%,?,-3,-3,?,0.71µM*,8.9*,
CCCCn1cnc2cc(NCc3ccc(OCC)cc3)ccc21,?,22µM*,/,/,40µM*,2.5µM*,6.5*,
Cn1nnnc1SCC(=O)Nc1ccc(Br)cc1Cl,43%,-24%,1,10,9%,2µM*,?,
Cc1ccc(NS(=O)(=O)c2cc3c(cc2-c2ccccc2)NC(=O)CO3)cc1C,/,/,/,/,-29%,/,/,
COc1ccc2nc(NC(=O)CSc3nc(C)cc(=O)[nH]3)sc2c1,11%,-20%,-6,-16,13%[57.1 µM],2.8µM*,25*,
